NS1 inh: influenza NS1 inhibition. Potency, µM (highest dose often 46.1 µM), for the others: at the top dose activity, positive = more growth. 270,000 compounds, 0.4% hits. AID 2326; calls by dose curve; note: potency is the fitted concentration of half-maximal effect; actives are rising curves; nearly all actives have a fitted effect of over 50% in size
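Read-out: OD600 growth recovery of NS1-expressing budding yeast. Cells grown overnight at 30C in -URA glucose medium, washed, resuspended and diluted 1:100 in 2% galactose assay medium, pH 6.0. Same strain lacking NS1 served as positive control.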
AmpC detergent: blocks E. coli AmpC beta-lactamase in detergent assay. P00811. AmpC hydrolysis of nitrocefin, absorbance 480 nm, 0.01% Triton. Potency, µM (highest dose often 114 µM), for the others: at the top dose activity change, negative = inhibition, actives largely listed as inhibitors. 370,000 compounds, 0.041% hits. AID 485294;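 note: potency is the fitted concentration of half-maximal effect; 0% = no-compound wells and -100% = no-enzyme wells; nearly all actives have a fitted effect of over 25% in size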
Target sequence (P00811 whole entry, looked up): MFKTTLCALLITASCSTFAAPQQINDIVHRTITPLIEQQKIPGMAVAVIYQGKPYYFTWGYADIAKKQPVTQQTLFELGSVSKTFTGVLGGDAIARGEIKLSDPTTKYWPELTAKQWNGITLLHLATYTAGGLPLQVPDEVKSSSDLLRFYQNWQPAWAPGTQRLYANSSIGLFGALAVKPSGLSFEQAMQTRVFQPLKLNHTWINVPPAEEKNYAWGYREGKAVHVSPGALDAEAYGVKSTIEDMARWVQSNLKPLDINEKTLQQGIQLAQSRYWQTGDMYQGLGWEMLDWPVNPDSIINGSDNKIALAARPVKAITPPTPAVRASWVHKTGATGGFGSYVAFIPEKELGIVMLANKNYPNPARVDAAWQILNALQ
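20 mM phosphate pH 7.0 + 0.01% (detergent screen) or 0.0001% Triton X-100; 5.3 nM AmpC reagent; cpd preinc 15 min RT; nitrocefin (800 uM stock) to start; A480 q20 s × 4 min; Activity was normalised to no-enzyme and no-compound control wells.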
Cycloheximide cs: affects cycloheximide protein synthesis inhibition readout, counter-screen; cell reporter, cycloheximide protein synthesis inhibition counterscreen; max response, %; 300,000 compounds, 12% hits; in the data active = max response mostly above about 13%, no sharp cut-off; inactive = mostly below about 14%; note: read at 38.3 µM for the half of the compounds with a filed dose; 0% is about no effect
AmpC no deterg: blocks E. coli AmpC beta-lactamase in detergent-free assay; AmpC nitrocefin hydrolysis, absorbance 480 nm, 0.0001% Triton; Potency, µM (titrated, usually from 57.1 µM), inactives show top-dose activity change, negative = inhibition, hits mostly inhibitors; 330,000 compounds, 0.52% hits; AID 485341;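 note: potency is the fitted concentration of half-maximal effect; plate controls were no compound for no effect and no enzyme for full effect; nearly all actives have a fitted effect of over 20% in size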
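AmpC (5.3 nM in the dispensed reagent) in 20 mM phosphate pH 7.0 with 0.01% (detergent screen) or 0.0001% Triton X-100 was preincubated with compounds for 15 min at room temperature. Nitrocefin was then added from an 800 uM solution, and hydrolysis was followed at 480 nm.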
Shiga toxin inh: Shiga toxin inhibition; inhibition, % at 38.7 µM; Vero cells, Shiga toxin protein synthesis inhibition reporter; 290,000 compounds, 9.2% hits; AID 2315; in the data active = inhibition mostly above about 28%, no sharp cut-off; inactive = mostly below about 43%; note: 0% is about no effect
Active calls of the source: *; ? = inconclusive; nt = not tested or not shown. The full list was thinned out, with hits kept by preference. Unless noted, calls come from the whole dose curve; as a rule, active = well fitted curve in the direction sought with a large enough effect; inconclusive = small, poorly fitted or top-dose-only effect, or another doubt; inactive = no such curve, though single readings can be large; an effect the other way counts as inactive or inconclusive.

SMILES | NS1 inh | AmpC detergent | Cycloheximide cs | AmpC no deterg | Shiga toxin inh
COC(=O)c1oc2ccc(OC)cc2c1N | 3% | -3% | 28* | -20% | 63*
Cc1cccc(NC(=S)N/N=C/c2cccc(O)c2)c1C | -5% | 6% | 19* | -38% | 23
CC(C)NC(=S)N/N=C/c1sc(N2CCCCC2)nc1-c1cccs1 | 24% | -12% | 8 | -6% | -11
Cc1c(C(=O)Nc2cccc(F)c2)cnn1-c1ccccc1 | -68% | -15% | 39* | -22% | 64*
Cc1ccc(S(=O)Cc2nc(-c3ccc(C(=O)NCc4cccc(C)c4)cc3)oc2C)cc1 (stereo not given) | nt | 19% | nt | nt | nt
CCN(c1cccc(C)c1)C(C(=O)Nc1ccc(OC)cc1)c1cc2c(cc1[N+](=O)[O-])OCO2 (stereo not given) | -11% | -2% | 11* | -26% | 22
CCN(C1CCCCC1)S(=O)(=O)CCNC(=O)c1ccc2c(c1)OCO2 | nt | 2% | nt | -20% | nt
O=C(Nc1nccs1)c1ccc(COc2ccccc2Br)o1 | -16% | 4% | 41* | -52% | 53*
O=C(N/N=C/c1cccc2ccccc12)c1cccc(F)c1 | -19% | -7% | 63* | -58% | 79*
CCOc1ccc(C(=O)Nc2ccccc2C(=O)OCc2cc(=O)n3nc(C4CC4)sc3n2)cc1 | nt | 17% | nt | nt | nt
COc1cc(/C=N/Nc2nc(C)cc(C)n2)cc(OC)c1OC | 15% | 3% | 4 | -14% | 22
COc1ccc(NC(=O)C2Cc3ccccc3CN2C(=O)c2ccccc2)cn1 (stereo not given) | -11% | -13% | 7 | -13% | 22
O=C(Nc1ccccc1N1CCCC1)c1cc2ccccc2o1 | -46% | ? | 52* | -19% | 97*
CCC(=O)Nc1nc(-c2ccccc2)ns1 | -18% | -14% | 32* | -24% | 61*
O=C(CSc1oc(-c2ccccc2)nc1S(=O)(=O)c1ccc(Br)cc1)c1ccccc1 | nt | 6% | nt | nt | nt
COc1cc2c(cc1OC)C(c1ccc(Cl)cc1)N(c1ccc(C)c(F)c1)C(=O)C2 (stereo not given) | nt | 14% | nt | nt | nt
CC(C)(C)NC(=S)NCCc1ccccc1 | -21% | -7% | 31* | -15% | 75*
Cc1c(C)n(Cc2ccccc2)c2ncnc(NCCCN(C)C)c12 | 6% | -1% | 0 | 17% | -6
CC(C)[C@H](NC(=O)c1ccccc1F)C(=O)Nc1ccc2c(c1)OCO2 | nt | 2% | nt | -23% | nt
O=C(CSc1ccccc1)Nc1nc2ccccc2[nH]1 | 8% | 0% | 28* | -32% | 84*
COc1cc(S(=O)(=O)NC2CCSc3ccccc32)ccc1NC(C)=O (stereo not given) | 25% | -9% | 3 | -19% | -7
CCOC(=O)c1ccc(NC(=S)NC(=O)COc2ccccc2)cc1 | 6% | ? | 55* | -6% | -3
CCOc1cc(/C=N/NC(=O)CSc2nncn2C)ccc1OCc1ccccc1 | -18% | 1% | -3 | 85% | 16
O=C(c1ccccc1)n1ccc2ccccc21 | -36% | -19% | 31* | -17% | 137*
COc1ccc(-c2cc(C(=O)O)[nH]n2)cc1OC | -3% | ? | -1 | -18% | -4
SMILES | NS1 inh | AmpC detergent | Cycloheximide cs | AmpC no deterg | Shiga toxin inh
Cc1nnc(NC(=O)c2cc3ccccc3o2)s1 | -60% | 7% | 25* | -14% | 67*
CC(=O)c1sc2nsc(SCCN3CCCCC3)c2c1N | 2% | 2% | 29* | 0% | 43
CCOC(=O)c1c(NC(=O)c2ccc(S(=O)(=O)N(CC(C)C)CC(C)C)cc2)sc2c1CCN(C(=O)OCC)C2 | nt | 7% | nt | nt | nt
CN(C)c1ccc(C(=O)Nc2ccc(-c3nc4ccccc4o3)cc2)cc1 | nt | 12% | nt | nt | nt
Cc1ccc(OCC(=O)N(Cc2ccccc2)c2ccccn2)cc1 | nt | -3% | 32* | -15% | 3
CCc1nnc(NC(=O)CSc2nnc(-c3ccc(O)cc3)n2-c2ccccc2)s1 | -14% | nt | nt | nt | nt
CCOC(=O)c1c(NC(=O)C2CCCN(S(=O)(=O)c3ccc(C)cc3)C2)sc2c1CCCC2 (stereo not given) | -4% | ? | -1 | -15% | -2
Cc1ccc(C(=O)Oc2ccc(/C=N/NC(N)=O)cc2)cc1 | nt | -7% | 19 | -23% | 3
Cc1ncoc1C(=O)Nc1ccc2c(c1)OCCO2 | -1% | ? | 47* | -22% | 77*
Cc1cc(C)cc(C(=O)n2nc(C)c(S(=O)(=O)N3CCOCC3)c2C)c1 | nt | 17% | nt | nt | nt
Cc1ccc(S(=O)(=O)c2nnn3c2nc(N2CCN(c4ccccc4F)CC2)c2ccccc23)cc1C | nt | 23% | nt | nt | nt
Cc1cccc(NC(=O)CSc2nc3c(sc4ccccc43)c(=O)n2CCCC(=O)NC2CCCC2)c1 | nt | 11% | nt | nt | nt
O=c1[nH]c(-c2ccccn2)nc2ccccc12 | -18% | ? | 44* | -6% | 105
CCOC(=O)C1(Cc2cccc(OC)c2)CCCN(C(=O)CCc2cccnc2)C1 (stereo not given) | -5% | 6% | 46* | 83% | 69*
O=[N+]([O-])c1cc(-c2nnc(-c3ccccc3)o2)ccc1Oc1ccc(Cl)cc1 | 9% | -1% | 32* | -16% | 61*
O=C(CCNS(=O)(=O)c1ccccc1F)N1CCN(Cc2ccccc2)CC1 | nt | -2% | nt | 2% | nt
Cc1cc(C)cc(NC(=O)Cc2ccc(-n3cccc3)cc2)c1 | 1% | 3% | -4 | -37% | 6
Fc1ccccc1SCc1nnc(-c2ccccc2Br)o1 | -25% | 3% | 53* | -32% | 141*
CN(CC(=O)Nc1ccc(Br)cc1)Cc1ccccc1 | -2% | ? | 19* | 4% | 7
CCCCC(=O)OCc1c(-c2ccccc2)ncc2ccccc12 | nt | 2% | nt | -6% | nt
O=C(NCc1ccccc1)c1cnc(Cl)c(Cl)c1 | 1% | 2% | 23* | -8% | 20
Cc1ccccc1/C=N/NC(=O)Cn1nnc(N)n1 | 6% | -14% | -3 | -5% | 1
CC1CCCCC1NC(=O)CCCc1nc2ccccc2c(=O)[nH]1 (stereo not given) | 2% | -2% | 7.8* | -3% | 23
N#CC(=C(\N)Sc1ccccc1N)/C(C#N)=C(/N)Sc1ccccc1N | 0% | nt | nt | nt | nt
CS(=O)(=O)c1ccc(Cl)c(NC(=O)CSc2n[nH]c(-c3cccs3)n2)c1 | nt | -1% | nt | -16% | nt
SMILES | NS1 inh | AmpC detergent | Cycloheximide cs | AmpC no deterg | Shiga toxin inh
O=C(NCc1cccs1)C1CC(c2ccccc2O)=NO1 (stereo not given) | 0% | -10% | 27* | -29% | 51*
Cc1cc(C)c(NC(=O)CCn2c(=O)c3cccn3c3ccccc32)c(C)c1 | nt | 1% | nt | nt | nt
O=C(C[n+]1ccc(Cc2ccccc2)cc1)Nc1ccccc1 | nt | 0% | 25 | -4% | 39*
CCOC(=O)C1CCN(c2cc(=O)n(-c3ccc(OC)cc3)c(=O)[nH]2)CC1 | 6% | ? | 1 | 3.5µM* | 10
CCOc1ncccc1C(=O)Nc1ccc2nc(C)sc2c1 | -33% | -11% | 14* | 134% | 50*
Cc1nnc(SCC(=O)Nc2nnc(-c3ccccc3)o2)s1 | nt | -13% | nt | -4% | nt
CCOC(=O)C1CCN(C(c2cccs2)c2sc3nc(C)nn3c2O)CC1 (stereo not given) | -76% | ? | 1 | 22% | -9
CCOC(=O)c1c(S(=O)(=O)NCc2cccs2)c(C)n(C)c1C | -1% | 2% | 9 | -13% | -5

High-throughput results from PubChem BioAssay.
